PubChem BioAssay AID739 (SRMLSC, 2007)
The campaign covered roughly 98,000 compounds. About 880 (0.9%) were called active. The full list was thinned out, with actives kept by preference. Values without a mark were called inactive. No stated cut-off is given here; in the data, active means inhibition above about 30%; inactive means the rest.

Test: phenotypic screen on post-Golgi transport, primary screen (AID 739);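 further: yeast cells grown in 1536-well plates; yeast grown about 18 h at 30C before absorbance read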
Settings: post-Golgi transport phenotypic cell assay; at 10 µM; hits give high values

| Compound | inhibition |
| --- | --- |
| CCN(CC(=O)NC1CCS(=O)(=O)C1)c1nc(-c2cccnc2)nc2ccccc12 (stereo not drawn) | 3.37% |
| O=C(COc1ccc(Br)cc1F)NC1CCN(Cc2ccccc2)CC1 | 95.3% (active) |
| Cc1cccc(C(=O)N2CCCN(C(=O)c3cccc(C)c3)CC2)c1 | 17.7% |
| CC(=O)NNc1cc(=O)c2c(=O)n(C)c(=O)n(C)c2[nH]1 | 9.45% |
| CC(C)CCNc1nc(N2CCCC2)c2c(c1C#N)CCN(C)C2 | -1.14% |
| CCOc1ccccc1Oc1cn[nH]c1-c1ccc(OC)cc1O | 80.9% (active) |
| COc1cc(/C=C(/NC(=O)c2ccccc2)C(=O)Nc2cccc(O)c2)c([N+](=O)[O-])cc1OC | -17.3% |
| Nc1c(-c2ccc(F)cc2)cnc2ncnn12 | 15.1% |
| Cc1cc(N/C=C\C(=O)c2ccc(Cl)c(Cl)c2)no1 | -4.69% |
| CCOC(=O)N1CCC(Nc2c(NCCCN3CCN(CC)CC3)c(=O)c2=O)CC1 | -3.44% |
| Cc1nn(CC(=O)Nc2nc3ccccc3s2)c(C)c1[N+](=O)[O-] | -1.92% |
| Cc1cccc(NC(=O)CSc2nnc(-c3ccco3)o2)c1 | -0.81% |
| CCOc1ccccc1Nc1nnc(SCc2ccc(C(=O)OC)o2)s1 | -9.05% |
| CCOc1cccc(NC(=O)C2CCCN(S(=O)(=O)c3ccc(OC)cc3)C2)c1 (stereo not drawn) | -5.63% |
| Cc1ccccc1/[N+]([O-])=C/c1ccncc1 | -1.29% |
| Cc1ccc(-c2nc3ccccc3[nH]2)cc1N | 0.67% |
| N#Cc1nc(COc2ccc(-c3ccccc3)cc2)oc1NCc1cccnc1 | 99.8% (active) |
| COc1ccc(/C=C2/S/C(=N/N=C3\CC4CCC3(C)C4(C)C)NC2=O)cc1 (stereo not drawn) | -0.32% |
| CC(CCc1ccccc1)NC(=O)c1ccc(Br)o1 (stereo not drawn) | 2.83% |
| O=S(=O)(c1ccc(F)cc1)n1ccc(-c2cnc(-c3ccccc3)s2)n1 | -10% |
| CCOc1ccc(-c2cn(S(=O)(=O)c3cccc4nsnc34)nc2N)cc1 | 46.9% (active) |
| O=C(c1cccnc1NCc1ccccc1)N1CCOCC1 | -0.34% |
| COc1cccc(NC(=O)Cc2ccc(C)cc2)c1 | 24.4% |
| O=C(Nc1ccc(Cl)cc1)c1cc2nc(C3CC3)cc(C(F)(F)F)n2n1 | 12% |

| Compound | inhibition |
| --- | --- |
| CCCOc1cc(C)c(S(=O)(=O)n2nnc3ccccc32)cc1C | 0.66% |
| O=C(Nc1cccc(Cl)c1)Nc1nnc(-c2ccccc2)o1 | -5.96% |
| CCNCc1cc2cc(C)ccc2[nH]c1=O | 6.62% |
| O=C(CC(O)(C(F)(F)F)C(F)(F)F)Nc1ccc(Cl)c(Cl)c1 | 105% (active) |
| COc1ccc(CCNS(=O)(=O)c2ccc(Cl)s2)cc1OC | -1.32% |
| Cc1cc(NC(=O)/C=C/C(=O)N(c2ccccc2C)C(C(=O)NC2CCCC2)c2ccc(F)cc2)no1 (stereo not drawn) | 0.32% |
| Cc1cc(C)c2nc(NC(=O)C3CCCO3)sc2c1 (stereo not drawn) | -4.03% |
| COCCn1c(SCc2nc3cc(OC)c(OC)cc3c(=O)[nH]2)nnc1-c1ccncc1 | 6.95% |
| O=C(COc1ccccc1F)NC1CC1 | 15.2% |
| O=C(CSc1nnc(-c2ccccc2)o1)N1CCOCC1 | 8.7% |
| Cc1ccccc1OCC(=O)Nc1ccc(N2CCN(C(=O)C(C)C)CC2)c(Cl)c1 | -4.22% |
| Cc1ccc(SCC(=O)c2sc(-c3ccccc3)nc2C)cc1 | -0.4% |
| CC(C)C(NS(=O)(=O)c1cccs1)C(=O)Nc1nc(C(C)(C)C)cs1 (stereo not drawn) | 7.03% |
| CCC(=O)c1ccc(OCC(O)CN2CC(C)OC(C)C2)cc1 (stereo not drawn) | 2.21% |
| CC1CC2=C(CC1/C=N/NC(N)=S)C(C)(C)CCC2 (stereo not drawn) | 100% (active) |
| CCn1c(/C=C/c2ccc([N+](=O)[O-])o2)nc2ccccc2c1=O | 76.6% (active) |
| Cc1ccc(S(=O)(=O)NCC(=O)N(CC(=O)NC(C)(C)C)Cc2cccs2)cc1 | -2.77% |
| Cc1nnc(NC(=O)Nc2ccc(Cl)c(Cl)c2)s1 | 5.16% |
| Cn1ccs/c1=N\S(=O)(=O)c1ccc(C(C)(C)C)cc1 | -6.14% |
| COC(=O)Nc1ncc(CN2CCCCC2)s1 | -4.67% |
| Cc1ccc(OCC(O)CN2CCN(CC(O)COc3ccc(C)cc3Cl)CC2)c(Cl)c1 (stereo not drawn) | 67.9% (active) |
| O=C(c1cccc(F)c1)N1CCC(O)(c2cccnc2)CC1 | 1.27% |
| O=C(CCC(=O)OCc1cccc(C(=O)Oc2ccccc2)c1)Nc1cccc2ccccc12 | -3.63% |
| Cc1cc(-c2ccc(/C=N/n3cnnc3)o2)c([N+](=O)[O-])cc1C | 59.7% (active) |
